# From PubChem BioAssay (NCI)
# Compounds without any hit were thinned out: in the full panel of roughly 83,000, 20% have a hit.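 How to read the values: 0–100, growth inhibition (40 = 60% inhibited); 0, no net growth; -100 to 0, cell death (-40 = 40% of starting cells died; -100 = all dead).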 Active and inactive are the calls of the source. The calls were made as follows: active = growth percent below 10; inactive = the rest.
# Tested on: MDA-MB-468 breast
# Assay: NCI-60 one-dose screen, 48 h (100 = growth as untreated, 0 = no growth, -100 = all killed)
# Details: 10 µM unless noted
row,SMILES,growth
1,COc1cc(/C=C2\CN(S(=O)(=O)c3ccc(C)cc3)C/C(=C\c3cc(CN4CCCCC4)c(O)c(OC)c3)C2=O)cc(CN2CCCCC2)c1O,-63.3% (active)
2,COc1ccc(-c2cc(/C=C/C(=O)c3ccc(N)cc3)[nH]n2)cc1OC,-1.28% (active)
3,CCCCCCCCCCCCCC[n+]1cccc(C(N)=O)c1,-59.9% (active)
4,NC(=O)c1c(OCc2c(F)cc(Br)cc2F)nsc1NC(=O)NCCCCN1CCCC1,-57.8% (active)
5,COc1ccc(OC)c(-c2nc(SCC(=O)c3ccc(Br)cc3)nc(Nc3ccc(S(N)(=O)=O)cc3)c2C#N)c1,43.9% (inactive)
6,CCN(CC)CCCC(C)Nc1c(-c2ccccc2)cnc2cc(Cl)ccc12 (stereo not drawn),44.4% (inactive)
7,C#C[C@]1(O)CC[C@H]2[C@@H]3CC=C4c5sc(C6CC6)nc5CC[C@]4(C)[C@H]3CC[C@@]21C,68.4% (inactive)
8,O=C(N/N=C/c1ccc(O)cc1O)c1cccnc1,6.57% (active)
9,COC(=O)[C@@H](Cc1c[nH]c2ccccc12)NC[C@@H](O)CN1C(=O)/C(=C\c2cc(OC)c(OC)c(OC)c2)c2ccccc21,37.9% (inactive)
10,Cc1nn(-c2ccccc2)c2nc(C)n(-c3ccc(Br)cc3)c(=O)c12,-5.99% (active)
11,Cc1ccc(-c2nc3ccccc3c(=O)n2/N=C/c2cccc3ccccc23)cc1,80.9% (inactive)
12,Oc1ccccc1-c1nc2ccccn2c1NCCN1CCOCC1,109% (inactive)
13,O=C(NCc1cccnc1)c1ccc([N+](=O)[O-])o1,69.5% (inactive)
